Laboratory results reported in PubChem BioAssay.
Values without a mark were called inactive. No rule for the calls is given here.

System: Aerobactin synthetase IucA (Klebsiella pneumoniae, hypervirulent)
Test: IucA enzyme inhibition, biochemical, LOPAC library, absorbance readout (AID 1346212);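 also: 100% = no compound wells and 0% = no enzyme wells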
Settings: IucA enzyme assay, absorbance (OD) readout; stronger effect = lower value;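 tested at 8 µM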

SMILES | remaining activity
C[N+](C)(C)CCCCCNCC12CC3CC(CC(C3)C1)C2 | 120%
CCCCCC[C@@H]([C@@H](C)O)n1cnc2c(N)ncnc21 | 99.4%
S=C(Nc1ccccc1)Nc1nccs1 | 125%
CN1CCc2cc(O)c(O)cc2C(c2ccccc2)C1 (centres undefined) | 105%
O=C(O)CCC/C=C\C[C@@H]1[C@@H](/C=C/[C@H](O)C2Cc3ccccc3C2)[C@@H](F)C[C@@H]1O | 97.7%
C[N+](C)(C)CCCCCCCCCC[N+](C)(C)C | 91.8%
NC(N)=N/N=C/c1c(Cl)cccc1Cl | 87.5%
O=Nc1ccc2oc(=O)ccc2c1 | 103%
CC[N+](C)(C)c1cccc(O)c1 | 86.8%
NO | 100%
CN(C)c1ccc(/C=C2\C(=O)Nc3ccccc32)cc1 | 95.7%
S=C(S)N1CCCC1 | 83.6%
Cc1ccc(O)c(N=Nc2ccccc2)n1 | 82.6%
O=c1cc(-c2ccccc2)[nH]c2nc(Cl)ccc12 | 117%
C[C@H](Cc1ccc(O)c(O)c1)[C@@H](C)Cc1ccc(O)c(O)c1 | 117%
S=C(S)OC1CC2CC1C1CCCC21 (centres undefined) | 94.5%
CC(=O)OCC(=O)[C@@]1(O)CC[C@H]2[C@@H]3CCC4=CC(=O)CC[C@]4(C)[C@H]3C(=O)C[C@@]21C | 102%
O=c1[nH]c2cc([N+](=O)[O-])c([N+](=O)[O-])cc2[nH]c1=O | 101%
CN1[C@@H]2CC[C@H]1CC(OC(=O)[C@H](CO)c1ccccc1)C2 (some centres undefined) | 107%
COc1cc(N)c(Cl)cc1C(=O)OCCN1CCCCC1 | 110%

SMILES | remaining activity
CC(=O)O[C@H]1Cc2ccccc2N(C(N)=O)c2ccccc21 | 85%
CCN1CCC[C@H]1CNC(=O)c1c(O)c(Cl)cc(Cl)c1OC | 98.9%
O=C(O)CCC(=O)N1CCCC1C(=O)O (centres undefined) | 98.4%
CN(C)C(=O)/N=N/C(=O)N(C)C | 93.2%
CCCNC[C@H](O)COc1ccccc1C(=O)CCc1ccccc1 | 91.3%
CNCCCC1c2ccccc2C=Cc2ccccc21 | 101%
CC1=C(C(=O)O)N2C(=O)[C@@H](NC(=O)[C@H](N)C3=CCC=CC3)[C@H]2SC1 | 113%
Cc1ccc(OC[C@H](O)[C@H](C)NC(C)C)c2c1CCC2 | 101%
Nc1ccc(N2C(=O)c3ccccc3C2=O)c(Cl)c1 | 105%
Cc1[nH]c(=O)c(C#N)cc1-c1ccc2nccn2c1 | 112%
O=c1cc(O)cc(/C=C/c2ccc(O)c(O)c2)o1 | 93.8%
CNC(=O)[C@H]1O[C@@H](n2cnc3c(N)ncnc32)C(O)[C@H]1O (some centres undefined) | 129%
CN1Cc2sccc2C(c2ccc(O)c(O)c2)C1 (centres undefined) | 120%
COc1cc(C(=O)OCCCN2CCCN(CCCOC(=O)c3cc(OC)c(OC)c(OC)c3)CC2)cc(OC)c1OC | 116%
Nc1ncnc2c1c(-c1ccc(Oc3ccccc3)cc1)cn2C1CCCC1 | 122%
C1CCC(N=C(NC23CC4CC(CC(C4)C2)C3)N2CCOCC2)CC1 | 122%
C[C@H](NCCc1ccc(O)cc1)[C@H](O)c1ccc(O)cc1 | 94.5%
Cc1cccc(C2CN(C)CCc3c2cc(O)c(O)c3Cl)c1 (centres undefined) | 105%
COc1ccc2c(c1OC)C(=O)O[C@@H]2[C@H]1c2c(cc3c(c2OC)OCO3)CCN1C | 112%
